The record followed here is PubChem BioAssay.

Molecules are shown by their SMILES. Records with an inconclusive call do not appear. Active and inactive are the calls of the source.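 How the source made its calls, unless noted: active means aptamer binding inhibition above 30%, about 3 SD of noise from non-fluorescent compounds; inactive means inhibition at or below 30%.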

Assay [1] can be described thus: yeast TOR pathway RPL19A-GFP modulators, primary screen, cell-based, S. cerevisiae, multiplex flow cytometry (AID 1862; in the data active means percent of DMSO control GFP below about 86%;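 further: lower values mimic rapamycin by blocking the RPL19A rise seen in DMSO cells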). The conditions noted are these: S. cerevisiae RPL19A-GFP strain, flow cytometry fluorescence, 3 h; at 10 µM; stronger effect = lower value. (In general: In flow cytometry, cells or beads pass a laser one at a time.)
Assay [2] is described as follows: modulators of MEP2-GFP levels in yeast, primary screen, S. cerevisiae, multiplex flow cytometry (AID 1867;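 active means GFP response, as percent of the DMSO control, above the screen-wide mean plus 3 SD, about 139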;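 further: median GFP channel fluorescence of barcode-gated MEP2-GFP cells measured by flow cytometry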). The conditions noted are these: S. cerevisiae MEP2-GFP strain, 3 h, at 10 µM, stronger effect = higher value, 100% means same as DMSO wells.
Assay [3] is described as follows: modulators of CIT2-GFP expression in yeast, primary screen, S. cerevisiae, GFP fusion, multiplex flow cytometry (AID 1870;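 active means percent response above a set limit, the screen-wide mean plus 3 SD, cut at about 130% in these data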;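 further: barcoded CIT2-GFP strain pooled with four other GFP strains with rapamycin as positive control; median GFP fluorescence per well over plate mean of DMSO wells so 100% = DMSO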). The conditions noted are these: 3 h, at 10 µM, stronger effect = higher value.
A short description of assay [4]: modulators of LAP4-GFP expression in yeast, primary screen, S. cerevisiae, multiplex flow cytometry (AID 1873;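 active means GFP signal, as percent of the solvent control, above the screen mean plus 3 SD, about 149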). The conditions noted are these: 3 h, at 10 µM, stronger effect = higher value.
A short description of assay [5]: modulators of AGP1-GFP expression in yeast TOR pathway, primary screen, cell-based, multiplex flow cytometry, S. cerevisiae (AID 1887;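 active means GFP signal above the screen-wide mean plus 3 SD, that is over about 124.5% of the solvent control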;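 further: AGP1-GFP fusion strain of S. cerevisiae within a five-strain barcoded multiplex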). The conditions noted are these: 3 h, at 10 µM, stronger effect = higher value.
The nature of assay [6]: inhibitors of CD8+ T cell-vesicle binding, pilot screen, LFA-1/ICAM-1 modulator project, MLPCN validation set, flow cytometry (AID 2523;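 active means response below a set limit, under 55% cells CD8-positive and vesicle-bound, and CD8 cells' 90th-percentile brightness under 279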;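 on vesicle binding response: mean PE anti-B7-1 fluorescence of CD8+ cells relative to row control; 100% = QL9-loaded vesicles with DMSO vehicle in the same plate row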). The conditions noted are these: 2C mouse CD8+ T cells, at 7 µM, stronger effect = lower value; double positive events: measured here: CD8+/vesicle+ event percentage.
The target in assay [7] is Integrin beta-1 (Homo sapiens) + Integrin alpha-4 (Homo sapiens) (UniProt P13612+P05556). Kind of assay: inhibition of HUTS-21 binding to VLA-4, pilot screen, VLA-4 allosteric modulator project, U937 cells, HUTS-21 mAb, flow cytometry, validation set (AID 2674;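 active means inhibition above 50%, about 3 SD of the validation set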;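 further: antibody binding induced by the VLA-4 ligand LDV present at three times its Kd; 0% = LDV ligand with antibody and no compound and 100% = antibody without LDV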). The conditions noted are these: HUTS-21 LIBS mAb binding, at 6.7 µM, stronger effect = higher value, binding induced by LDV ligand.

Assay [8] is described as follows: superoxide lowering in aged yeast cells, pilot screen, validation compound set (AID 2706;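 active means superoxide response below 65% of plate, a cut near 3 SD across the whole screen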;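 further: yeast exposed to compound for one week at 30 degrees C before staining; 100% = mean of all compound wells on the same plate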). The conditions noted are these: S. cerevisiae aging, superoxide DHE fluorescence; at 10 µM; stronger effect = lower value.
The target of assay [9] is Beta-adrenergic receptor kinase 1 (Homo sapiens) (UniProt P25098). Kind of assay: GRK2 binders displacing RNA aptamer, biochemical, validation, human GRK2, bead flow cytometry (AID 488806). The following applies: bead-bound GRK2, FAM-aptamer displacement, at 10 µM, stronger effect = higher value.
Assay [10] concerns the target Beta-2 adrenergic receptor (Homo sapiens) (UniProt P07550). The assay can be described thus: beta2AR agonists driving receptor internalization, pilot screen, cell-based, FAP fluorogen, flow cytometry, validation set (AID 504459;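 active means percent response above 42, roughly 3 SD of non-fluorescent test compounds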;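 further: agonist-driven loss of surface beta2AR via internalization measured by FAP dye flow cytometry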). The following applies: Am2.2-beta2AR cells, FAP surface receptor flow cytometry; at 10 µM; stronger effect = higher value.
The target of assay [11] is AP-2 complex subunit beta (Homo sapiens) (UniProt P63010). The assay can be described thus: inhibitors of arrestin peptide binding to AP2, pilot screen, biochemical, validation set, GST-AP2 beads, flow cytometry (AID 504541;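 active means inhibition above 54%, about 3 SD of non-fluorescent compounds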;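 further: AP2 carries R879A mutation and is captured from E. coli lysate; bead-bound FITC arrestin peptide fluorescence measuring arrestin peptide binding to AP2; 0% = DMSO wells and 100% = excess unlabeled arrestin peptide control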). The conditions noted are these: FITC arrestin peptide, at 10 µM, stronger effect = higher value, AP2 beta2 appendage fragment, R879A mutant.
A short description of assay [12]: yeast V-ATPase proton transport modulators, S. cerevisiae, pHLuorin, HTS validation (AID 504600; in the data active means response above about 15%;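 further: plate controls were DMSO for no effect and reference compound for full effect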). The following applies: S. cerevisiae pHLuorin cytosolic pH, at 10 µM, stronger effect = higher value.
Assay [13] has as its system anti-desmoglein-3 scFv antibody binding to human DSG3. The assay can be described thus: inhibitors of anti-DSG3 scFv binding to DSG3, pilot screen, biochemical, validation compound set, bead-based, flow cytometry (AID 588368;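 active means binding below the plate cutoff, the plate median minus 3 SD, with a reading above zero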;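 further: signal is the median channel fluorescence of bead-bound GFP antibody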). The conditions noted are these: Protein G beads, DSG3-Fc, scFv-GFP binding, at 10 µM, stronger effect = lower value.
Assay [14] can be described thus: inhibitors of fungal efflux pumps CDR1, CDR2, MDR1, pilot screen, validation compound set, multiplex, phenotypic (AID 588506;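 active means efflux inhibition above 0.42, the validation set average plus 4 SD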;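 further: Nile Red retained in cells so higher fluorescence means more efflux inhibition; 0 = negative control wells and 1 = enniatin B 25 µM full block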). The conditions noted are these: S. cerevisiae pump-expressing triplex, Nile Red efflux flow cytometry; at 10 µM; stronger effect = higher value; the pumps come from Candida albicans.
The target of assay [15] is ATP-binding cassette sub-family B member 6 (Homo sapiens) (UniProt Q9NP58). The assay can be described thus: ABCB6 transporter inhibitors, pilot screen, K562-ABCB6 cells, flow cytometry, validation set (AID 588550;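 active means inhibition above the screen-wide mean plus 3 SD, about 51%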;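 further: 0% = DMSO wells and 100% = benzethonium chloride 70 µM positive control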). The following applies: K562-ABCB6 porphyrin accumulation, 1 h, at 10 µM, stronger effect = higher value.
The nature of assay [16]: promoters of myeloid differentiation in arrested cells, primary screen, cell-based, GFP/MAC1 double positive, flow cytometry, validation set (AID 588685;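 active means differentiation response of at least 50%, scaled between solvent and reference control, from cells with both markers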;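 further: compound exposure lasts four days before antibody staining and flow analysis; 0% = DMSO wells and 100% = 5 µM fulvestrant positive control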). The following applies: ER-HoxA9 marrow cells, stronger effect = higher value, normalized: vehicle 0, fulvestrant 100.

Sequence of Integrin beta-1 (Homo sapiens) + Integrin alpha-4 (Homo sapiens) (P05556 whole entry, looked up): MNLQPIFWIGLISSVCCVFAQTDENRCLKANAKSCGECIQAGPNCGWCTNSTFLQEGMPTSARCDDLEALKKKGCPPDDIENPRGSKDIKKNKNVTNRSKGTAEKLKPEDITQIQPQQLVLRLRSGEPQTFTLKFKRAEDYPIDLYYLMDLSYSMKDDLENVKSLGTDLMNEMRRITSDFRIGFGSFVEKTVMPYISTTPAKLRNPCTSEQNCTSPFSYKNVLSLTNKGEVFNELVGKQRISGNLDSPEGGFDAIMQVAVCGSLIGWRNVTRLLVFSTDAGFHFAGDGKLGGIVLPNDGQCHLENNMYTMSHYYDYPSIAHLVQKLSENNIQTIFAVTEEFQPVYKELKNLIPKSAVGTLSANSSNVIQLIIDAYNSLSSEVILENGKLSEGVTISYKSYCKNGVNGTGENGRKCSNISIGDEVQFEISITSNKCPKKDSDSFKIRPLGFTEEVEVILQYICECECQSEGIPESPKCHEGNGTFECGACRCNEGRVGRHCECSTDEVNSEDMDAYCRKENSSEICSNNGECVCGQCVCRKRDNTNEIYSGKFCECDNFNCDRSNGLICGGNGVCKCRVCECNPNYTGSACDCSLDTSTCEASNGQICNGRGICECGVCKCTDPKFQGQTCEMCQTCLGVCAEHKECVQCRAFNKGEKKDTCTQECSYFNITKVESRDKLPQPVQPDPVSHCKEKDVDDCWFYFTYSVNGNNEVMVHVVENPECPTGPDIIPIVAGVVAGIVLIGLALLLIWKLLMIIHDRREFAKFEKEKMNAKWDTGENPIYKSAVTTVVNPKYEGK
Sequence of Integrin beta-1 (Homo sapiens) + Integrin alpha-4 (Homo sapiens) (P13612 whole entry, looked up): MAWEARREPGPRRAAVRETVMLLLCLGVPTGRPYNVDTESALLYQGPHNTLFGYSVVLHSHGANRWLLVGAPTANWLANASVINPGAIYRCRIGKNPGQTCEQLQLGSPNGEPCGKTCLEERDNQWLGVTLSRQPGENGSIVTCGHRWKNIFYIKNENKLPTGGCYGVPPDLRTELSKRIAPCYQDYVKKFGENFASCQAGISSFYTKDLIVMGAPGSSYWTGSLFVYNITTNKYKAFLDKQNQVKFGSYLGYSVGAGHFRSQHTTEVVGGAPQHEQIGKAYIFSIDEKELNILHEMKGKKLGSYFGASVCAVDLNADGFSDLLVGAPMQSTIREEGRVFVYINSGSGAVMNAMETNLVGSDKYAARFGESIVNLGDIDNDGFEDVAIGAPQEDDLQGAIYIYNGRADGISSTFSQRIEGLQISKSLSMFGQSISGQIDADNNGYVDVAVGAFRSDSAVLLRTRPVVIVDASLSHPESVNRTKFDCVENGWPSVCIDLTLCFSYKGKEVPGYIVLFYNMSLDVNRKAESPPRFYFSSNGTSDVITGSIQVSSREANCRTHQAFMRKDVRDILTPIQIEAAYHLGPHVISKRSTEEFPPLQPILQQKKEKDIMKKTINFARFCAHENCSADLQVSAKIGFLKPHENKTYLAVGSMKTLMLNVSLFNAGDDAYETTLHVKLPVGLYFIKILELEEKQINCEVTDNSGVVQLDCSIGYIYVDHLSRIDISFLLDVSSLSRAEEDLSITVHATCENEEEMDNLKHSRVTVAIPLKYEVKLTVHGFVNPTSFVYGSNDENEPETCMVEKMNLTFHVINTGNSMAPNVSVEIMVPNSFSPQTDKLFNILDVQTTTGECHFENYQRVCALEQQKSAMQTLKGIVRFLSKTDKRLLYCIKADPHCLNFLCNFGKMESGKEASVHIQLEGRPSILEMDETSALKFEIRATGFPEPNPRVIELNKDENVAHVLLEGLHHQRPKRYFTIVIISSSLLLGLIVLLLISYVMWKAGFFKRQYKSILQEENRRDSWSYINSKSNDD
Sequence of Beta-2 adrenergic receptor (Homo sapiens) (P07550 whole entry, looked up): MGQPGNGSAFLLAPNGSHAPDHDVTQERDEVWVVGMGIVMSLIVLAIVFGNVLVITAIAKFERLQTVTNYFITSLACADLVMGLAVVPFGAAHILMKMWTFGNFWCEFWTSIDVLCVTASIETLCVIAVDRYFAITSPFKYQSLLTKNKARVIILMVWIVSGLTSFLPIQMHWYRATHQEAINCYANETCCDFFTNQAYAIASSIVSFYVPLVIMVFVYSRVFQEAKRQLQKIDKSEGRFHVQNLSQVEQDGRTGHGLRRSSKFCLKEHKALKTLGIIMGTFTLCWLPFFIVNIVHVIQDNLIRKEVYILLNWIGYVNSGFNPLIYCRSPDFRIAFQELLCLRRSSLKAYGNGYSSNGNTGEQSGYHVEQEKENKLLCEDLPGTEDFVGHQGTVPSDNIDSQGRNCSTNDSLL
Sequence of AP-2 complex subunit beta (Homo sapiens) (P63010 whole entry, looked up, the tested form may be a part, one chain of several): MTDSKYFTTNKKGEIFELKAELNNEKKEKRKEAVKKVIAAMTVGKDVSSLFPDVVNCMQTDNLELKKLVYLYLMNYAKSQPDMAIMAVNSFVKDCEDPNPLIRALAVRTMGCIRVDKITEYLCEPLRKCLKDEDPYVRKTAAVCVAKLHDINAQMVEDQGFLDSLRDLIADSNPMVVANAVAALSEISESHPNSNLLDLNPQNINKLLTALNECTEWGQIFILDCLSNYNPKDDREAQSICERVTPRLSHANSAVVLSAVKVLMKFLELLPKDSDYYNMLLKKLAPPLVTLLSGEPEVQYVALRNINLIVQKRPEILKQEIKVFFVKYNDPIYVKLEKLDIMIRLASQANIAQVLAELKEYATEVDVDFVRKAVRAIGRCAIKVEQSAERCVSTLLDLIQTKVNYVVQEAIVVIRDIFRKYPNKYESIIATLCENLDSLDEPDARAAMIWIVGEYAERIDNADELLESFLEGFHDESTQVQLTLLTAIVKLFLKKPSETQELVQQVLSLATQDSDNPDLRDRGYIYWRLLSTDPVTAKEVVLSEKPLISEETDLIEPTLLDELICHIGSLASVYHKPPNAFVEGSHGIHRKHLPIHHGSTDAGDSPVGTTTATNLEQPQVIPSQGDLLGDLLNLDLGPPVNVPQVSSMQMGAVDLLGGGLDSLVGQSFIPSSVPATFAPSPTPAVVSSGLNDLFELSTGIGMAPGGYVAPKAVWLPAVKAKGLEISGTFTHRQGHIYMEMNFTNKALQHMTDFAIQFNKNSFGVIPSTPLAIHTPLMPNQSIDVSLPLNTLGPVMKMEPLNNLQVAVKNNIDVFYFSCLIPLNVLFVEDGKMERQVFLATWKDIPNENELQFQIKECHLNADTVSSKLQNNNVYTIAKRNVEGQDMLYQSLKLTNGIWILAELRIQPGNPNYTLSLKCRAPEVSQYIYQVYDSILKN
Sequence of Beta-adrenergic receptor kinase 1 (Homo sapiens) (P25098 whole entry, looked up): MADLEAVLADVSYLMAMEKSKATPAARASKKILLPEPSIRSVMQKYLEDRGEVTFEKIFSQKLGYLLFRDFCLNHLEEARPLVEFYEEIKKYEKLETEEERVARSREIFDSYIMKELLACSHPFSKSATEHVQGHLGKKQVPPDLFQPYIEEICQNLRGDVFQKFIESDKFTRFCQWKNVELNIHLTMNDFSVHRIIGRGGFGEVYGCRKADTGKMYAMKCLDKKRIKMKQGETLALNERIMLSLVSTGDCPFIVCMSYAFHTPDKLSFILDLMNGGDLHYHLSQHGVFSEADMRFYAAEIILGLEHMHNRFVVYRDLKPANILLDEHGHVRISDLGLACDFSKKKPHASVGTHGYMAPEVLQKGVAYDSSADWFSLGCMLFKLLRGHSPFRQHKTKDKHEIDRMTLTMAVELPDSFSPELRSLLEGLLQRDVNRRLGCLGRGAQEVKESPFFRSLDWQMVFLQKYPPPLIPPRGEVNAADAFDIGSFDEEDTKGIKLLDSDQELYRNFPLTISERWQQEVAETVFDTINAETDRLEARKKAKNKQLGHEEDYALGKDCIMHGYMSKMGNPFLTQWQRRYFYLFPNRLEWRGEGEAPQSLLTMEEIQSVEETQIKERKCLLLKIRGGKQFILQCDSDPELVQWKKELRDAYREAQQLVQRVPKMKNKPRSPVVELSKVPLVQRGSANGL
Sequence of ATP-binding cassette sub-family B member 6 (Homo sapiens) (Q9NP58 whole entry, looked up): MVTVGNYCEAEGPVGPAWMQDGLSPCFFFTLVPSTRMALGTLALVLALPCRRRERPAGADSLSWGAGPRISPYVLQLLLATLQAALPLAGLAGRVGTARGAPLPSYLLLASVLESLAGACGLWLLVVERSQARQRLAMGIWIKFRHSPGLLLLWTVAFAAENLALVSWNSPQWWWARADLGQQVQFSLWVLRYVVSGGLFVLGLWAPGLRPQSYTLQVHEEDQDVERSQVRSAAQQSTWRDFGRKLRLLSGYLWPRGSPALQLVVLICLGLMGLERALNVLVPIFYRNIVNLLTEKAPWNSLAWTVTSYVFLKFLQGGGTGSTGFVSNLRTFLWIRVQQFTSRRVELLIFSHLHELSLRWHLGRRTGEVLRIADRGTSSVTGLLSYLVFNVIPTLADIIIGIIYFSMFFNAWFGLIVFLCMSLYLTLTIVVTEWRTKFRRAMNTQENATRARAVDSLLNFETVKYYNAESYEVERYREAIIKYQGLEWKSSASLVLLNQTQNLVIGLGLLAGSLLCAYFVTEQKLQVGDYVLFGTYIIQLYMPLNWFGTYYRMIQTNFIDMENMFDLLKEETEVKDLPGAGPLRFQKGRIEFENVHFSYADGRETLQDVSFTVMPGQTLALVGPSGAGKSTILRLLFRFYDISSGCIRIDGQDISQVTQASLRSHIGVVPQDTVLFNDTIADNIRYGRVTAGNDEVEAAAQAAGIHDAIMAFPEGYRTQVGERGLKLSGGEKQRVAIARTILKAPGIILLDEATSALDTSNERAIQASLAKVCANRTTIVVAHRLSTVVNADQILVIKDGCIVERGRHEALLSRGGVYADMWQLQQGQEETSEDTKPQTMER

The inhibition is the drop in the measured response relative to a control, in per cent. With `COc1cc(C2Nc3ccccc3NC3=C2C(=O)CC(c2ccc(OC)c(OC)c2)C3)ccc1O` (stereo not given), the percent of DMSO control GFP in [1] is 107% (inactive). The results for the GFP response vs DMSO in assay [2] and in [4] were 95.2% (inactive) and 64.1% (inactive), respectively. For the same molecule, in assay [3], the percent response of DMSO control is 117% (inactive). Besides, in [5], the GFP response, % of DMSO is 92.2% (inactive). Further, in assay [6], the double positive events was found to be 53.7%. Also, in [6], the vesicle binding response was 104% (inactive). For the same molecule, the inhibition in [7] was -3.16% (inactive); in [11], -8.83% (inactive); in [15], 11% (inactive). In addition, the superoxide response (% of plate) in [8] was 107% (inactive). For the same molecule, the aptamer binding inhibition in assay [9] is 3% (inactive). Also, the response in assay [10] is 0.79% (inactive); in [12] it was 1.04% (inactive). In assay [13], the binding (% of control) was 98.4% (inactive). Moreover, in assay [14], the efflux inhibition (fraction of control) is -0.35 (inactive). Moreover, the differentiation response in assay [16] was -18.4% (inactive).

For `CCOC(=O)C1=C(N)Oc2c(c(=O)[nH]c3ccccc23)C1c1ccccc1` (stereo not given), the percent of DMSO control GFP in assay [1] is 100% (inactive). Also, the GFP response vs DMSO in [2] is 106% (inactive); in assay [4], 112% (inactive). The percent response of DMSO control in assay [3] was 91% (inactive). For the same molecule, the GFP response, % of DMSO in assay [5] was 107% (inactive). Also, in [6], the double positive events was 57.2%. In assay [6], the vesicle binding response was 179% (inactive). The figures for the inhibition in assay [7], in assay [11] and in assay [15] were 0.94% (inactive), 1.81% (inactive) and 7% (inactive), respectively. Also, in assay [8], the superoxide response (% of plate) was 103% (inactive). Moreover, in [9], the aptamer binding inhibition was 6% (inactive). Besides, the results for the response in assay [10] and in assay [12] were 3.69% (inactive) and 1.75% (inactive), respectively. In assay [13], the binding (% of control) is 104% (inactive). The efflux inhibition (fraction of control) in assay [14] was 0.01 (inactive). In assay [16], the differentiation response was -0.8% (inactive).

With `O=C(NCCc1c[nH]c2ccccc12)OCCSS(=O)(=O)O`, the percent of DMSO control GFP in assay [1] is 101% (inactive). Besides, the GFP response vs DMSO is 101% (inactive) in assay [2] and 102% (inactive) in [4]. In assay [3], the percent response of DMSO control is 108% (inactive). Besides, the GFP response, % of DMSO in [5] was 100% (inactive). The molecule also yielded a double positive events in assay [6] of 66.8%. Besides, the vesicle binding response in assay [6] was 1060% (inactive). In addition, the values for the inhibition in [7], in [11] and in assay [15] were -6.68% (inactive), -1.88% (inactive) and 7% (inactive), respectively. The superoxide response (% of plate) in assay [8] is 106% (inactive). Besides, in [9], the aptamer binding inhibition is 3% (inactive). The values for the response in [10] and in assay [12] were -2.85% (inactive) and 3.36% (inactive), respectively. Moreover, the binding (% of control) in assay [13] is 99.7% (inactive). For the same molecule, the efflux inhibition (fraction of control) in assay [14] was -0.07 (inactive). Also, the differentiation response in [16] is 2.2% (inactive).

In the case of `CC(C)COCC(CN(Cc1ccccc1)c1ccccc1)N1CCCC1` (stereo not given), the percent of DMSO control GFP in assay [1] is 93.5% (inactive). Moreover, the figures for the GFP response vs DMSO in [2] and in [4] were 121% (inactive) and 74.3% (inactive), respectively. Also, in assay [3], the percent response of DMSO control was 104% (inactive). Also, the GFP response, % of DMSO in assay [5] was 91.9% (inactive). In assay [6], the double positive events stood at 61.3%. Also, in assay [6], the vesicle binding response is 119% (inactive). Further, the values for the inhibition in assay [7], in assay [11] and in [15] were 1.61% (inactive), -11.8% (inactive) and 8% (inactive), respectively. Moreover, the superoxide response (% of plate) in assay [8] was 116% (inactive). Also, the aptamer binding inhibition in assay [9] is -2% (inactive). For the same molecule, the response was 8.3% (inactive) in assay [10] and 0.91% (inactive) in [12]. The binding (% of control) in [13] is 113% (inactive). In addition, the efflux inhibition (fraction of control) in assay [14] is 0.16 (inactive). For the same molecule, the differentiation response in assay [16] is -0.82% (inactive).

For `COc1ccc(C2CC(c3c(O)cc(C)oc3=O)=NCCS2)c(OC)c1` (stereo not given), the percent of DMSO control GFP in [1] was 102% (inactive). Further, the results for the GFP response vs DMSO in assay [2] and in assay [4] were 108% (inactive) and 86.8% (inactive), respectively. Moreover, the percent response of DMSO control in assay [3] is 111% (inactive). Further, the GFP response, % of DMSO in [5] was 96.4% (inactive). The double positive events in assay [6] turned out to be 64.5%. The vesicle binding response in assay [6] was 818% (inactive). The inhibition in assay [7] was 36.9% (inactive); in assay [11], 1.7% (inactive); in [15], -46% (inactive). Further, the superoxide response (% of plate) in assay [8] is 92% (inactive). Moreover, in assay [9], the aptamer binding inhibition is 1% (inactive). Also, the values for the response in assay [10] and in assay [12] were 19.6% (inactive) and 0.66% (inactive), respectively. Moreover, in assay [13], the binding (% of control) was 108% (inactive). Moreover, the efflux inhibition (fraction of control) in assay [14] was 0.14 (inactive). In assay [16], the differentiation response is -4.64% (inactive).
